Shiga inhibitor = blocks Shiga toxin action in Vero cells; Vero cells, Shiga toxin protein synthesis inhibition reporter; inhibition, % at 38.7 µM; 290,000 tested, 9.2% active; AID 2315; in the data active = inhibition mostly above about 28%, no sharp cut-off; inactive = mostly below about 43%; also: 0% is about no effect
NS1 inh = blocks influenza NS1 protein function | Potency, µM (doses to about 46.1 µM), for inactives: top-dose activity, positive = more growth | 270,000 tested, 0.4% active | AID 2326; calls by dose curve; also: potency is read from the fitted curve at half-maximal effect; actives are rising curves; nearly all actives have a fitted effect of over 50% in size
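Recovery from NS1-induced slow growth read by OD600 in budding yeast switched to galactose assay medium (pH 6.0, -URA) at 1:100 dilution. Compound 23 nl per well; the matching strain lacking NS1 serves as control.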
Pf growth 96h = P. falciparum growth inhibition at 96 hours. P. falciparum luciferase reporter growth, 96 h. Potency, µM (top dose mostly 28.7 µM), for the others: top-dose activity change, negative = inhibition, most hits filed as inhibitors. 320,000 tested, 6.9% active. AID 504834; also: potency is read from the fitted curve at half-maximal effect; % is scaled to controls: 0 for no effect and ±100 for the full control effect
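Delayed-death screen, second-generation endpoint: infected erythrocytes, 2% hematocrit, 0.05% parasitemia final; 96 hours at 37 C, 5% CO2; luciferase detection reagent; luminescence decrease equals reduced growth.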
Pf growth 48h = inhibits P. falciparum growth in the first generation, 48 h; P. falciparum luciferase growth in erythrocytes, 48 h; Potency, µM (titrated, usually from 28.7 µM), inactives show at the highest dose activity change, negative = inhibition, actives largely listed as inhibitors; 310,000 tested, 5.9% active; also: potency is read from the fitted curve at half-maximal effect; % is scaled to controls: 0 for no effect and ±100 for the full control effect
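Luminescence readout; reporter = integrated firefly luciferase in P. falciparum. RBC culture at 2% hematocrit, 0.1% parasitemia final, 37 C/5% CO2; decreased signal taken as growth inhibition.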
Giardia FBPA inh = blocks Giardia fructose-bisphosphate aldolase activity. AID 2451. purified Giardia FBPA. 290,000 tested, 0.71% active. Potency, µM (doses to about 59.6 µM), inactives show at the highest dose activity, negative = inhibition, actives largely listed as inhibitors. A8B2U2; also: potency is read from the fitted curve at half-maximal effect; % is scaled to controls: 0 for no effect and ±100 for the full control effect; nearly all actives have a fitted effect of over 55% in size
Target sequence (A8B2U2 whole entry, looked up): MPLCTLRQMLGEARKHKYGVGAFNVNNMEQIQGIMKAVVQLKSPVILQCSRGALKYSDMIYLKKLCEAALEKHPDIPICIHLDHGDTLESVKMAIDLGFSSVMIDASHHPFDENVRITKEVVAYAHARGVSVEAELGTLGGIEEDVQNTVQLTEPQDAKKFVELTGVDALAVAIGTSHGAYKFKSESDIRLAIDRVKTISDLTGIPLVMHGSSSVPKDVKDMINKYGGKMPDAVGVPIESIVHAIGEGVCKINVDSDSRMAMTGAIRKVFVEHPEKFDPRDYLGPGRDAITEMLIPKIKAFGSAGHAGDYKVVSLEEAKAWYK
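40 nM FBPA preincubated 10 min at RT with compound (up to 57.5 uM final), then substrate plus GAPDH/TPI/NAD/arsenate coupling and diaphorase/resazurin added. Fluorescence read after 20 min at RT, 525/598 nm.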
CHX counter = counter-screen for Shiga toxin inhibitors: cycloheximide protein synthesis inhibition; cell reporter, cycloheximide protein synthesis inhibition counterscreen; max response, %; 300,000 tested, 12% active; in the data active = max response mostly above about 13%, no sharp cut-off; inactive = mostly below about 14%; also: read at 38.3 µM for the half of the compounds with a filed dose; 0% is about no effect
* marks the source's active call; other numbers are inactive results; ? = inconclusive; nt = no result shown; [ ] = dose if it differs, or a comment. In the library only some 21% were active in any assay of this set; here they are far more common. Unless noted, calls follow the shape of the dose curve; as a rule, active = well fitted curve in the direction sought with a large enough effect; inconclusive = small, poorly fitted or top-dose-only effect, or another doubt; inactive = no such curve, though single readings can be large; an effect the other way counts as inactive or inconclusive.

SMILES	Shiga inhibitor	NS1 inh	Pf growth 96h	Pf growth 48h	Giardia FBPA inh	CHX counter
NC(=O)CC(NC(=O)c1ccc(Br)cc1)c1ccc(NC2CCCCCC2)c([N+](=O)[O-])c1 (stereo not drawn)	15.8	13.3%	9.7%	2.9%	10.1%	12.2*
CCc1ccc(/C=N/NC(=O)c2c[nH]c3ccccc23)s1	90.8*	-27.5%	?	25.0%	-2.2%	49.1*
CC(C)c1ccc(C2C3=C(CC(c4ccco4)CC3=O)Nc3nc(C(F)(F)F)nn32)cc1 (stereo not drawn)	-8.6	nt	nt	nt	nt	8.8
O=C(c1ccncc1)N1CCC2(CC1)CN(Cc1cc(C(F)(F)F)cc(C(F)(F)F)c1)C2	nt	nt	nt	nt	-0.9%	nt
CCOc1ccc(CCNC(=O)COC(=O)CCc2cc(OC)c(OC)c(OC)c2)cc1OCC	nt	nt	?	13.1µM*	nt	nt
O=C(NCC1CC1)c1onc(CSc2nc3ccccc3[nH]2)c1C(=O)NCC1CC1	-4.5	13.5%	10.4µM*	?	-11.8%	-1.4
CCC1(CC)CCNC1=O	11.9	nt	nt	nt	0.2%	0.8
CCOc1cc(OCC)c(C(=O)CCC(=O)O)cc1OCC	nt	nt	2.39µM*	?	nt	nt
CCN(CC)CCCNC(=O)c1oc2ccc(S(=O)(=O)N3CC(C)CC(C)C3)cc2c1C (stereo not drawn)	15.2	-10.8%	1.4%	?	-1.6%	-7.3
COC(=O)N1CCC2(CC1)CN(C(=O)Nc1ccc(OC)cc1)C2	nt	nt	nt	nt	-11.4%	nt
CC(NC(=O)C(=O)NCCc1c[nH]c2ccccc12)c1ccccc1 (stereo not drawn)	2.8	-1.0%	9.3%	-4.9%[0.00184 µM]	1.5%	4.0
Cc1cccc(Nc2nc(N)nc(CN3CCN(c4ccc(F)cc4)CC3)n2)c1	-3.0	-14.4%	10.4µM*	?	-2.0%	-1.9
COc1ccc(C(=O)N2CCCC(Nc3ccc(F)cc3)C2)c(OC)c1 (stereo not drawn)	-6.6	2.3%	21.2%	11.0%	nt	1.0
COc1cccc(OC)c1C1=Nn2c(nnc2-c2ccccc2C)SC1	6.5	nt	nt	nt	5.3%	7.3
COc1cc2cc(/C=C/C(=O)c3ccco3)c(Cl)nc2cc1OC	68.0*	-3.7%	nt	-6.6%	-9.7%	15.6
COc1ccc2nc(SCC(=O)NC3(C#N)CCCCC3)[nH]c2c1	nt	nt	-19.6%	-3.7%	nt	nt
CNCC(=O)Nc1c(C)n[nH]c1C	-5.4	1.6%	-8.7%	16.6%	-8.7%	-2.9
CCC1(C(=O)OC)NC(c2ccccc2OC)C2C(=O)N(C)C(=O)C21 (stereo not drawn)	-26.5	5.2%	-8.6%	9.3%	7.6%	-3.9
CCOc1cc(/C=C/c2nc3cc(C)c(C)cc3s2)ccc1OCC(=O)N1CCOCC1	-91.6	12.0%	10.4µM*	?	-4.2%	4.6
COc1cccc(/C=N/Nc2cc(Cl)nc(C)n2)c1O	54.2*	3.0%	14.2%	?	-6.9%	31.5*
Cc1ccc2c(C)c(C(=O)N(C)C(C)c3ccon3)oc2c1C (stereo not drawn)	83.0*	-12.9%	-23.6%	-10.0%	8.2%	59.3*
Cc1ccc(/C=C2/NC(=O)N(Cc3ccccc3F)C2=O)o1	-1.3	-35.0%	?	-1.7%	?	4.5
COc1ccc(CCN=C(C)c2cc(C)c(C)cc2O)cc1OC	-4.6	4.3%	47.1%	-17.5%	3.4%	-2.7
COc1ccc(NC2=CC(c3ccc(OC)cc3)N(c3ccc(OC)cc3)C2=O)cc1 (stereo not drawn)	22.0	12.6%	4.4%	-3.6%	-14.7%	2.4
COc1ccc2c(c1)c(/C=N/Nc1nc3ccccc3[nH]1)c(C)n2C	35.5	0.4%	1.65µM*	1.47µM*	-13.8%	6.8
SMILES	Shiga inhibitor	NS1 inh	Pf growth 96h	Pf growth 48h	Giardia FBPA inh	CHX counter
COc1ccc(/C=N/Nc2nc3ccccc3[nH]2)cc1OC	72.7*	17.5%	?	0.465µM*	11.6%	32.0*
COc1ccc(N(C(=O)Cn2nnc3ccccc32)C(C(=O)NCc2ccco2)c2ccc(C)o2)cc1 (stereo not drawn)	29.2	-31.9%	?	?	-0.8%	30.3*
Cc1nc2ccc(S(=O)(=O)Nc3cc(-c4nc5cccnc5s4)ccc3C)cc2s1	85.4*	-25.4%	104.2%	152.6%	18.4%	74.9*
Oc1c(Cl)cc(Cl)cc1CNc1ccc(Br)cn1	72.8*	2.4%	39.5%	nt	6.3%	31.9*
CCCCc1nc2cc(C(=O)N3CCC(OCCOC)CC3)ccc2o1	72.6*	2.1%	9.0%	9.5%	nt	27.7*
CCn1c(SCC(=O)NC2CCCCC2)nc2c(c1=O)SCC2	-26.1	20.3%	?	-22.6%	nt	4.3
CN=C(c1ccco1)n1c(=S)nc(-c2ccco2)n(C)c1=S	-5.1	-11.6%	29.9%	9.2%	-27.6%	6.0
CCOc1cc(C(=O)Nc2nnc(CC)s2)ccc1OCC(=O)N1CCOCC1	5.9	4.6%	?	0.262µM*	-7.4%	-4.6
COc1ccc(C(=S)N2CCCC2)cc1OC	14.3	-0.4%	-1.9%	nt	-0.5%	-1.2
O=C(Nc1cnc2ccccn2c1=O)c1ccc(F)cc1	58.0*	?	13.1µM*	172.1%	0.9%	32.6*
Cc1ccc(NC(=O)NC(=O)N(C(C)C)S(=O)(=O)c2ccc(C)cc2)cc1	31.4	nt	111.6%	38.5%	-4.1%	22.6*

Bioassay records as filed in PubChem.
